# Among all 48,000 compounds or so, about 13,000 (27%) showed an effect of 50% or more. The list shows a part of the results.
# Test system: Wolbachia pipientis
# Assay: Anti-Wolbachia Cell-Based Screen
# Assay type: functional
# Parameters: scale not given: in the data most compounds retested in dose-response had high values
# Conditions: 5 µM
row,Structure (SMILES),Percent Effect [%]
1,Cc1ccc(N2CCCc3sc(C(=O)NCCO)nc32)nn1,-4.347
2,CCC(=O)N1CCN(C(=O)Nc2cccc(C#N)c2)[C@H]2CS(=O)(=O)C[C@H]21,-1.601
3,Cc1cccc(-c2nc(C)nn2CC(=O)NC(C)C2CC2)c1 (centres undefined),96.27
4,O=C(NCc1c(F)cccc1Cl)c1cc(CN2CCCC(O)C2)on1 (centres undefined),-0.1537
5,O=C(O)C(F)(F)F.O=S(=O)(C1CC1)N1CCn2cc(CNc3ccccn3)nc2C1,-1.604
6,CN(C)c1nc(N)nc(CN2CCCC2c2cccs2)n1 (centres undefined),99.23
7,CCN1CCN(c2ccc(C(=O)NC(C)C(=O)N(C)C)cc2)CC1 (centres undefined),1.595
8,COc1ccc(C(=O)Nc2cnn(CC(=O)NC3CCCC3)c2)c(O)c1,-2.411
9,CN1CCOC(CNCc2cccc(OC(F)(F)F)c2)C1 (centres undefined),76.13
10,CCOCC1CN(S(=O)(=O)N(C)C)Cc2cnn(CC3CC3)c21.O=C(O)C(F)(F)F (centres undefined),-12.89
11,CC(C)(C)CC(=O)N1CC[C@H]2CC(=O)N(CCc3c[nH]cn3)CC[C@H]2C1,-18.99
12,COc1cccc(CCC2CCCN(C(=O)c3ccc(OC)o3)C2)c1 (centres undefined),-11.16
13,Cc1ccc2c(c1C)OCC2NCc1cccc(C#N)c1 (centres undefined),-16
14,CC(C(=O)N(C)Cc1ccc(Br)o1)n1cncn1 (centres undefined),-10.62
15,CNc1cc(C)nc(C2CCN(CCO)CC2)n1,109.8
16,NC(=O)C1(c2cnccn2)CCCN1Cc1cc2ccccc2o1 (centres undefined),-3.809
17,COC(=O)C1CCN(C(=O)c2ccc(N(C)S(C)(=O)=O)c(C)c2)CC1,-6.417
18,CCn1cc(CN2C[C@H]3CC[C@@H]2CN(C(=O)c2cnccn2)C3)cn1,6.074
19,Cc1ccc2cc(CNCCCO)c(=O)[nH]c2c1,-12.61
20,Cc1cccc(C)c1OCCNC(=O)CNC(=O)C1CCCC1,-3.994
21,Clc1ccc(C2(NCc3noc(C4CC4)n3)CCOCC2)cc1,-0.4021
22,O=C(c1coc(COc2cccc3cnccc23)n1)N1CCSCC1,-33.47
23,CCC[C@H]1CN(c2nccc(OC)n2)C[C@@H]1NC(=O)C1CCOCC1,-2.049

row,Structure (SMILES),Percent Effect [%]
1,CCN1CC2(CCC1=O)CCN(C(=O)c1ccc(Cl)cc1O)CC2,-7.361
2,CN(Cc1nccs1)c1nc(-c2ccccn2)nc2c1CCNCC2,-16.23
3,CCN(CC)c1ncccc1CNC(=O)c1cc2nc(C)cc(C)n2n1,-11.51
4,Cc1ccc(CN2CCC(O)(Cn3ccc4ncccc43)CC2)o1.Cl,100
5,COc1cccc(C(CO)NC(=O)Cc2cccc(C)c2)c1 (centres undefined),-8.321
6,CC(CNC(=O)c1cnccn1)Oc1cccc(Br)c1 (centres undefined),-3.895
7,Cc1cc(NCCc2nnc(N)s2)nc(-c2cccnc2)n1,111.6
8,CC(C)c1nnc2ccc(N3CCC(C(=O)Nc4nccs4)CC3)nn12,11.38
9,CN1CCN(Cc2ccc(Cl)cc2)CC1C(=O)O (centres undefined),102.4
10,Cc1ccc(CN2C[C@H](OCCN(C)C)[C@H]3COC[C@H]32)o1.O=C(O)C(F)(F)F.O=C(O)C(F)(F)F,118.1
11,Cc1nccc(NCc2cncc3c2CCN(CCN(C)C)C3)n1,100
12,CCOC(=O)N1C[C@H]2CC[C@@H]1CN(Cc1ccccc1)C2,-18.44
13,CC(C)Cc1cc(-c2cc(-c3ccc[nH]3)nc(N)c2C#N)n[nH]1,126.8
14,O=C(NC[C@]1(O)CCN(Cc2ccccc2F)C[C@H]1O)c1c[nH]cn1,105
15,O=C(CCCn1cncn1)N1CCCC1c1nc(-c2ccccc2)no1 (centres undefined),16.9
16,O=C(CCN1CCOC(C(F)(F)F)C1)NCc1ccc(Cl)cc1 (centres undefined),-10.12
17,Cl.NCC(=O)N1CCC(c2ccnc(Nc3cc(C(F)(F)F)ccn3)n2)C1 (centres undefined),119.4
18,CN(C)CCn1c(=O)oc2ccc(NC(=O)c3cc(Cl)c[nH]3)cc21,-2.174
19,CCc1nccn1CCC(=O)N1CC(=O)N(c2ccccc2C)CC1C (centres undefined),-5.04
20,O=C(Nc1nncs1)N1CCCN(C2CCCCC2)CC1,-4.459
21,COCCCC(=O)NCc1cccc(NC(N)=O)c1,-9.096
22,COc1ccc(CNC2(Cc3cc(CC(C)C)on3)COC2)cc1,1.284
23,Cc1ccc(CCc2nc(C3CCOC3)no2)o1 (centres undefined),90.49

row,Structure (SMILES),Percent Effect [%]
1,O=C(Nc1ccc(CN2CCOCC2)cc1)c1nccn2ccnc12,-3.19
2,CCc1n[nH]c(C(=O)N2CCCC3(CN(C)C(=O)O3)C2)c1C (centres undefined),-7.274
3,Cc1ccc(CNC(=O)C2CCN(C(=O)C(C)C)CC2)n1C,-14.75
4,O=C(c1ccoc1)N1CC[C@H]2C[C@@H](c3nnc(C4CC4)o3)O[C@@H]2C1,103
5,O=C(NC1(c2nc(C3CC3)no2)CCCCC1)c1ccncc1,-8.803
6,CCS(=O)(=O)c1ccccc1N1CCC(NC(=O)NC2CCCC2)CC1,-4.776
7,Cc1cc(CN(C)CCN(C)c2ccccc2)no1,9.198
8,CC(C)N(C)Cc1ccccc1CNc1ccc2nncn2n1,-2.79
9,CCn1ccnc1CN1CCC(Oc2ccccc2F)(C(=O)O)CC1,-0.1414
10,Cc1nc(N2CCOCC2)nc2c1CCN(C(=O)C1(C#N)CC1)CC2,-22.43
11,CC(=O)NCCNC(=O)Nc1ccc(C)cc1OCc1ccccc1,-17.41
12,Cn1cnc(S(=O)(=O)Nc2cc(C(N)=O)ccc2Cl)c1,-10.15
13,COCCN1C[C@H]2CN(Cc3cccc(OC)c3)CCN2C1=O,-3.935
14,COc1ccc(C[C@@H]2CC[C@H](CN(C)C3CCN(C)CC3)O2)cc1,15.35
15,Cc1nc(C)n(CCCNc2ncnc(C)c2C)n1,-4.271
16,Cc1cnc(N2CCN3C[C@H](OCc4cccc(C)n4)C[C@H]3C2)nc1.O=C(O)C(F)(F)F.O=C(O)C(F)(F)F.O=C(O)C(F)(F)F,-4.424
17,CC(C)C1=NOC(c2nc(-c3cccc(Cl)c3)no2)C1 (centres undefined),-9.721
18,CCN(Cc1cccc2c1OCO2)C(=O)Nc1ccccn1,122.5
19,Cc1cnn(CC2CCCN2C(=O)c2nccnc2N)c1 (centres undefined),124
20,CC(=O)N1CC[C@H]2OCC[C@@]2(C(=O)NCc2cnc(C)cn2)C1,98.12
21,Cc1ncnc2c1CCN(Cc1cccs1)CC2.O=C(O)C(F)(F)F,-21.74
22,CC(C)N(Cc1cccnc1)C(=O)CNc1ccc(C#N)cc1,-12.71
23,CC(C)(O)CN1CCN(C(=O)COC2CCCCC2)CC1,-14.17

# Source: ChEMBL document CHEMBL3988442, “University of Dundee, Small-Polar-MMV Screening Library” (2021)
